Only some compounds are listed: those with a hit (about 8% of all), similar ones and a draw of the others.
HT1080 IDH1KD tx: kills HT-1080 cells with IDH1 knockdown; HT-1080 IDH1 knockdown viability, ATP luminescence, 48 h; Potency, µM (doses to about 46.1 µM), inactives show top-dose activity, negative = toxicity, most hits filed as cytotoxic; hit rate 2% among 360,000;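 note: 0% = DMSO wells and -100% = cell-free medium wells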
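HT-1080-IDH1KD cells (IDH1 knocked down), 750/well in RPMI with 5% FBS, treated with compound 48 h at 37 degrees C. Viability by CellTiter-Glo luminescence, normalised to DMSO and no-cell wells; concentration-response curves classed.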
MCF10A rereplic: DNA re-replication induction in MCF 10a cells | MCF 10A DNA re-replication, Hoechst nuclear intensity, 48 h | Potency, µM (top dose mostly 46.1 µM), for the others: at the top dose activity, positive = re-replication, hits mostly activators | hit rate 2.9% among 350,000 | AID 624296; note: % of control where 0% means no effect; nearly all actives have a fitted effect of over 50% in size
KB-3-1 tox: KB-3-1 parental cell cytotoxicity. KB-3-1 viability, CellTiter-Glo ATP luminescence, 72 h. Potency, µM (doses to about 46.1 µM), usual class: cytotoxic. hit rate 1.4% among 400,000; note: % is set by controls: 0 for no effect and ±100 for the full control effect; nearly all actives have a fitted effect of over 60% in size
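Viability of parental KB-3-1 cells, measured by CellTiter-Glo luminescence, followed a 72 h incubation at 37 °C with pinned compounds in phenol-red-free DMEM containing 10% FBS.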
HT1080NT lethal: kills 2HG-producing HT-1080-NT fibrosarcoma cells | Potency, µM (series often up to 46.1 µM), inactives show at the highest dose activity, negative = less viability, actives largely listed as cytotoxic | HT-1080-NT fibrosarcoma viability, CellTiter-Glo ATP luminescence, 48 h | hit rate 1.6% among 360,000 | AID 686970;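 note: NT is the 2HG producing partner of a matched IDH1 knockdown line; 0% = DMSO-treated cells and -100% = media-only wells without cells; nearly all actives have a fitted effect of over 55% in size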
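Compounds were tested in concentration-response format on HT-1080-NT cells for 48 hours at 37 degrees C. Cell viability came from CellTiter-Glo luminescence; curves were classified by r2, response magnitude and activity.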
KB-V1 cytotox: KB-V1 MDR subline cytotoxicity; KB-V1 MDR cells viability, CellTiter-Glo, 72 h; Potency, µM (series often up to 46.1 µM), actives largely listed as cytotoxic; hit rate 3.4% among 400,000; note: % is set by controls: 0 for no effect and ±100 for the full control effect; nearly all actives have a fitted effect of over 60% in size
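Cells of the MDR subline KB-V1 are plated, dosed with compound at multiple concentrations, and incubated 72 h at 37 degrees C; CellTiter-Glo is then added and luminescence read after 10 min.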
SW480 rerep: DNA re-replication induction in SW480 cells | SW480 DNA re-replication, Hoechst DNA content imaging, 48 h | Potency, µM (doses to about 46.1 µM), for inactives: at the highest dose re-replication activation, most hits filed as activators | hit rate 1.8% among 340,000 | AID 624297; note: % of control where 0% means no effect; nearly all actives have a fitted effect of over 55% in size
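SW480 cells exposed to compounds for 48 hr at 37 C, 5% CO2, then Hoechst-stained 40 min. Nuclear DNA content imaged by fluorescence scanning (405 nm excitation, 500-530 nm emission); re-replication scored as increased high-intensity nuclei.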
* hit, by the source's call; i = inactive; ? = inconclusive; · = no result shown; [ ] = dose if it differs, or a comment. Calls come from the whole dose curve; as a rule, active = well fitted curve in the direction sought with a large enough effect; inconclusive = small, poorly fitted or top-dose-only effect, or another doubt; inactive = no such curve, though single readings can be large; an effect the other way counts as inactive or inconclusive. Potency is the fitted concentration of half-maximal effect.

SMILES | HT1080 IDH1KD tx | MCF10A rereplic | KB-3-1 tox | HT1080NT lethal | KB-V1 cytotox | SW480 rerep
CC(C)(C)CN1CCN(Cc2c[nH]c3ccccc23)CC1CCO (stereo not drawn) | -6% | 6.5µM* | i | 2% | i | 0%
Cc1ccc(-c2nc(C(=O)NC3CCCCCC3)no2)cc1 | -5% | 24% | i | -5% | i | -10%
COc1cc(C2Nc3ccc4ncccc4c3C3=C2C(=O)CCC3)cc(OC)c1O (stereo not drawn) | 8.2µM* | ? | ? | 16µM* | i | ?
O=C(CSc1nc2ccc(Nc3nc(N4CCCC4)nc(N4CCCC4)n3)cc2s1)NCc1ccco1 | -2% | 5.8µM* | i | -6% | i | -9%
S=C1N(c2ccccc2)CN(C2CCCCC2)CN1c1ccccc1 | 3% | 0% | i | -2% | i | -1%
O=C(c1ccc(OC2CCN(Cc3ccccc3C(F)(F)F)CC2)cc1)N1CCCCC1 | ? | ? | ? | -15% | 16µM* | ?
CCNC(=S)N(CCO)Cc1cc2cc3c(cc2[nH]c1=O)OCO3 | -1% | -6% | i | 0% | i | -5%
CCCCC(=O)Nc1cccc(-c2csc(-c3ccccc3)n2)c1 | ? | 26µM* | i | -22% | i | ?
CCOc1ccc(C(=O)C(CCC(CN(C)C)C(=O)c2ccc(OCC)cc2)CN(C)C)cc1 (stereo not drawn) | 5.8µM* | ? | ? | 5.2µM* | i | 3.7µM*
COc1ccc(CNC(=O)C2(C)Cc3ccccc3C(=O)O2)cc1 (stereo not drawn) | 2% | 1% | i | 8% | i | -12%
N#Cc1c(N)n(-c2ccc(N)cc2)c2nc3ccccc3nc12 | -4% | -4% | i | ? | i | -95%
CC(C(=O)Nc1ccc2c(c1)OCO2)N(C)CC(=O)Nc1ccccc1Cl (stereo not drawn) | 5% | -5% | i | -5%[9.24 µM] | i | -58%
COc1cccc(CC(=O)N(CCC2=CCCCC2)c2c(N)n(Cc3ccccc3)c(=O)[nH]c2=O)c1 | 1% | 0% | i | 5% | i | -7%
COc1ccc(-c2nnc(SCc3c(C)noc3C)n2N)cc1OC | -3% | 15% | i | 1% | 7.3µM* | -1%
CC(=O)c1c(C)oc2ccc(N(C(C)=O)S(=O)(=O)c3cccc4cccnc34)cc12 | 26µM* | 9% | ? | ? | ? | ?
Cc1ccc(NC(=O)C2SC(=Nc3ccccc3)C(C(=O)Nc3ccc(Cl)cc3)=C2N)cc1 (stereo not drawn) | -26% | 21µM* | i | -22% | i | -8%
NC(=S)N=Nc1c(O)n(CCCl)c2ccc(Cl)cc12 | ? | -3% | ? | -21% | 13µM* | 13%
CC(=C\c1ccco1)/C=C(\C#N)C(=O)NCCc1c[nH]c2ccccc12 | 12% | ? | i | -1% | 23µM* | 5%
CC1(C)OC2OC3C(CN)OC(c4ccccc4)OC3C2O1 (stereo not drawn) | -2% | -5% | i | 0% | i | -10%
COc1ccc(S(=O)(=O)Nc2c(C(=O)O)[nH]c3ccc(OC)cc23)cc1 | 6% | ? | i | 6% | ? | 0%
O=C(/C=C/c1ccccc1Cl)NNC(=O)c1ccncc1 | -2% | 6% | i | 0% | i | ?
CCn1c(SCc2c(Cl)cccc2Cl)nc2nc3c(cc2c1=O)CCCC3 | -2% | 23µM* | i | 6% | i | ?
NC(=O)c1cccc(-c2ccnc3c2CC(C(=O)NCc2ccco2)O3)c1 (stereo not drawn) | 4.1µM* | · | 6.5µM* | ? | i | ·
CC(=O)c1cc(CN2CCN(C3CCN(C(C)C)CC3)C(CCO)C2)cs1 (stereo not drawn) | 1% | 0% | i | -7% | i | 0%
CCCCN(C(=O)C1CSC2(C)CCC(=O)N12)c1c(N)n(Cc2ccccc2)c(=O)[nH]c1=O (stereo not drawn) | 7% | 0% | i | 2% | i | 2%
SMILES | HT1080 IDH1KD tx | MCF10A rereplic | KB-3-1 tox | HT1080NT lethal | KB-V1 cytotox | SW480 rerep
COc1ccccc1-c1coc2cc(OC(=O)N3CCOCC3)ccc2c1=O | -24% | ? | i | -6% | i | -4%
CC1CCN(C(=O)c2ccc(S(=O)(=O)N(C)C)cc2)C(C)C1 (stereo not drawn) | 8% | 27% | i | 7% | i | -4%
CCCCC(CC)C(=O)Nc1cc(C(=O)NCCC)ccc1N1CCC2(CC1)CC(c1ccccc1)=NO2 (stereo not drawn) | 0% | -1% | i | -1% | i | -9%
COc1cc(C2CC(=O)Nc3cc(C)c(C)cc32)cc(OC)c1OC (stereo not drawn) | ? | ? | 9.2µM* | ? | 16µM* | ?
CCC(=O)NC(c1ccc(Cl)cc1Cl)c1ccc2cccnc2c1O (stereo not drawn) | ? | ? | ? | 15µM* | i | 0.52µM*
Cc1ccc(CN2CCCCC2C(=O)Nc2ccc(Oc3cccnc3)cc2)o1 (stereo not drawn) | -21% | 15µM* | 5.2µM* | ? | 8.2µM* | 16µM*
Cc1ccc(S(=O)(=O)N2CCCCC2CCNC(=O)C(=O)Nc2ccccc2F)cc1 (stereo not drawn) | -1% | 17% | 7.3µM* | -4% | 5.8µM* | 26%
COc1ccc(S(=O)(=O)N2CCCC(C(=O)O)C2)cc1Cl (stereo not drawn) | 3%[9.24 µM] | -2% | i | 9% | i | -3%
COc1ccc(CCNC(=O)CN(c2ccc(OC)c(OC)c2)S(=O)(=O)c2ccc(C)cc2)cc1 | 0% | -18% | i | 1% | i | -12%
COc1cccc(-c2cc(C(F)(F)F)c(C#N)c(=O)[nH]2)c1 | -13% | 18µM* | i | -9% | i | 2%
O=C1NC(=Nc2ccccc2)SC1Cc1ccccc1 (stereo not drawn) | 0% | -5% | i | 1% | i | 5.8µM*
COC(=O)[C@@]12C[C@@H](CC(=O)NCc3ccc(C)o3)C(=O)N(Cc3ccc4c(c3)OCO4)C1=CCC(C)(C)C2 | ? | · | i | ? | ? | ·
O=S(=O)(NC1CCCC1)c1ccc(S(=O)(=O)N(Cc2cccs2)CC2CCCO2)cc1 (stereo not drawn) | 9% | 5% | i | 0% | ? | 14%
COc1ccc(-c2cc(C(F)(F)F)nc(-n3ccnc3C)n2)cc1 | -2% | 8% | ? | -1% | 21µM* | -7%
O=S(=O)(c1ccccc1)N(Cc1ccc(Cl)cc1)c1ccncc1 | -3% | 4% | i | -2% | i | 4%
CCCc1nnc(NC(=O)Cc2coc3c(C)c(C)ccc23)s1 | · | · | i | · | i | ·
NNC(=O)CCn1c2ccccc2c2ccccc21 | -1% | 12µM* | i | -28% | i | 86%
CCOc1ccc(CCNC(=O)Cn2c(-c3nonc3N)nc3ccccc32)cc1OCC | -11% | 18% | i | -4% | i | 21%[9.22 µM]
